Screening results deposited in PubChem BioAssay by several laboratories.
Hits are enriched below; roughly 6.7% of the tested compounds scored in any of these assays.
GDH-TPI counter-1 = inhibits GDH-TPI coupling enzymes, artifact for Mtb FBA screen; GDH-TPI coupled enzyme counterscreen, NADH absorbance; inhibition, % at 4.8 µM; hit rate 1.2% among 360,000; in the data active = inhibition above about 30%
BoNT F protease = inhibitors of Botulinum neurotoxin F light chain protease; Multiplex microsphere protease cleavage assay, flow cytometry; inhibition, % at 10 µM; hit rate 0.22% among 360,000; AID 588497; in the data active = inhibition above about 35%, passing the limit was not always enough
Anthrax LF prot = anthrax lethal factor protease inhibition. hit rate 0.12% among 360,000. multiplex microsphere protease cleavage assay, LF. AID 588501. inhibition, % at 10 µM. P15917
Bead autofluor = compound fluorescence in toxin protease inhibitor counterscreen; hit rate 3.1% among 360,000; fluorescence intensity (no concentration beside the values); compound autofluorescence counterscreen, microsphere flow cytometry; stronger effect = higher value; in the data active = fluorescence intensity above about 16000
BoNT A protease = BoNT A light chain protease inhibition | multiplex microsphere protease substrate cleavage, flow cytometry | AID 588499 | inhibition, % at 10 µM | hit rate 0.17% among 360,000
Mtb FBA inh = inhibitors of M. tuberculosis fructose-bisphosphate aldolase | purified M. tuberculosis FBA, fluorescence read-out | inhibition, % at 1 µM | P9WQA3 | hit rate 2.3% among 360,000; in the data active = inhibition above about 27%
Target sequence (P9WQA3 whole entry, looked up): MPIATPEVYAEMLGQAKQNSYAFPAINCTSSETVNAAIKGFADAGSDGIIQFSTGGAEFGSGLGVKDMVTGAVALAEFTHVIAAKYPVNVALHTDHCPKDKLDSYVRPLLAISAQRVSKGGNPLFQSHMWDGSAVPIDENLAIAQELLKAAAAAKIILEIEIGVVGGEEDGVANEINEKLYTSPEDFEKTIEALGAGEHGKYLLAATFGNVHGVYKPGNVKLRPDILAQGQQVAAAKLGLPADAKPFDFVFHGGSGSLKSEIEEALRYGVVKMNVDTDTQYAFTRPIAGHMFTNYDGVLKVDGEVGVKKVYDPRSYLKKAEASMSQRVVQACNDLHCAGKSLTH
Mtb FBA confirm = Mtb FBA inhibition, confirmed; purified M. tuberculosis FBA, fluorescence read-out; hit rate 78% among 5,600; inhibition, % at 1 µM; shares compounds with Mtb FBA inh; in the data active = inhibition above about 27%
GDH-TPI counter-2 = inhibits GDH-TPI coupling enzymes, flagging Mtb FBA hits. inhibition, % at 1 µM. AID 652141. GDH-TPI coupled enzyme counterscreen, fluorescence. hit rate 81% among 5,600. shares compounds with Mtb FBA inh; in the data active = inhibition above about 10%
A number is an active result; – = inactive; ? = inconclusive; · = no result given; + = active, no number. Cut-off read from the data, not from the text of the source, unless noted: active = inhibition above about 30%; inconclusive = no clear call, values can overlap the other calls; inactive = below that.

SMILES	GDH-TPI counter-1	BoNT F protease	Anthrax LF prot	Bead autofluor	BoNT A protease	Mtb FBA inh	Mtb FBA confirm	GDH-TPI counter-2
CCOC(=O)COc1nc(-c2ccccc2)cc(-c2ccco2)c1C#N	–	?	–	–	?	57.6	138.1	127.0
O=C(O)CCCc1c(-[n+]2ccccc2)[nH]c2ccccc12	–	–	–	–	–	–	·	·
CCCN(CC(=O)Nc1ccccc1C)C(=O)CCCOc1ccc(Br)cc1	–	–	–	–	–	38.0	–	–
CC(Oc1ccc(F)cc1)C(=O)N(Cc1ccccc1)c1c(N)n(Cc2ccccc2)c(=O)[nH]c1=O (stereo unspecified)	–	?	?	–	?	–	·	·
CN(C)/C=C/C(=O)/C=C/c1ccc(Cl)cc1Cl	–	–	–	–	–	–	·	·
CCC1(CC)C(=O)Nc2ccccc21	–	–	–	–	–	–	·	·
C=C(C)Cn1c2ccc(NC(=S)NCc3ccccc3F)cc2c(=O)n1C	–	–	–	–	–	36.0	147.8	105.8
CCCCCCC(=O)Nc1c2c(nc3ccccc13)N(C)CC2	–	–	–	–	–	47.8	93.8	100.5
CC(=O)OCC12COC3c4ccccc4OC(C)(CC1C)C3C2C (stereo unspecified)	–	–	–	–	–	–	·	·
CC1(C(=O)NS(=O)(=O)c2ccc(F)cc2F)CCN1C(=O)C1(c2ccc(Cl)cc2)CCC1 (stereo unspecified)	–	–	–	–	–	–	·	·
Cc1cccc(NC(=O)CN(C)S(=O)(=O)c2ccc(-c3ccc(=O)[nH]n3)s2)c1C	–	–	–	–	–	–	·	·
Cc1nc(N2CCN(C(=O)c3ccco3)CC2)c(C#N)c2c1CCCC2	–	–	–	–	–	38	98	83
O=C(Nc1ccccc1F)c1coc(=O)c(Br)c1	–	–	–	–	–	107.2	·	+
CCOC(=O)c1ccc(Nc2cc(C)nc(N3CCOCC3)n2)cc1	–	–	–	–	–	–	·	·
O=C(Nc1ccnn1C1CCN(Cc2ccc(CO)o2)CC1)c1ccccc1Cl	–	–	–	?	–	–	·	·
COc1ccc2[nH]c(C(=O)NCCCN3CCCC3=O)c(C)c2c1	–	–	–	–	–	58	–	–
O=C1NC[C@H](Cc2ccccc2)N(C[C@@H]2CCCN2C[C@H](Cc2ccc(O)cc2)N2C[C@H](Cc3ccc(O)cc3)N(CC3CCCCC3)C(=O)C2=O)C1=O	·	–	–	–	–	·	·	·
C[C@H](CO)N1C[C@H](C)[C@H](CN(C)C(=O)N[C@H](C)c2ccccc2)OCc2ccccc2-c2c(n(C)c3ccccc23)C1=O	–	–	–	–	–	–	·	·
COc1ccc(-c2oc3ccccc3c2C(=O)OCc2ccccc2OC)cc1	30.9	–	–	–	–	72.9	–	–
CC12CCC(c3c1nc1ccccc1[n+]3[O-])C2(C)C (stereo unspecified)	–	–	–	–	–	–	·	·
CCOC(=O)N1CCC(NC(=O)CCN2C(=O)C3C4C=CC(C4)C3C2=O)CC1 (stereo unspecified)	–	–	–	–	–	84	+	+
Cc1c(NC(=O)c2ccc(COc3ccc4ccccc4c3)o2)c(=O)n(-c2ccccc2)n1C	–	–	–	–	–	–	·	·
Clc1cccc(CN2CCc3c([nH]c4ccccc34)C2)c1Cl	–	–	–	–	–	–	·	·
Cc1ccsc1C1NC(=O)c2c(sc3c2CCN(C)C3)N1 (stereo unspecified)	–	–	–	–	–	43.5	–	–
CC(C)OCCCNC(=O)c1c(N)n(CC2CCCO2)c2nc3ccccc3nc12 (stereo unspecified)	–	–	–	–	–	49	+	+
SMILES	GDH-TPI counter-1	BoNT F protease	Anthrax LF prot	Bead autofluor	BoNT A protease	Mtb FBA inh	Mtb FBA confirm	GDH-TPI counter-2
Cc1cccc(C(C)n2nnc3ccccc32)c1O (stereo unspecified)	–	–	–	–	–	–	·	·
COc1ccc(C(c2nnnn2Cc2ccccc2)N2CCN(c3ccccc3)CC2)cc1 (stereo unspecified)	–	–	–	–	–	–	·	·
CCCCN1C(=O)NC(=O)C2(Cc3ccccc3N3CCOCC32)C1=O (stereo unspecified)	–	–	–	–	–	–	·	·
O=C1CC(c2ccco2)Sc2ccccc2N1 (stereo unspecified)	–	–	–	–	–	–	·	·
c1cc(-c2cnc3cccnn23)c2cccnc2c1	–	–	–	–	–	37.7	127.1	114.7
Cc1cccc(-c2cc3nc(-c4ccccc4)cc(N4CCC5(CC4)OCCO5)n3n2)c1	–	–	–	–	–	–	·	·
